This is a sample that favours compounds with a hit; in the whole collection about 7.8% have one here.
Vaccinia mCherry: vaccinia inhibition (mCherry reporter) | Vaccinia virus mCherry reporter infection, fluorescence | Potency, µM (series often up to 36.5 µM), for the others: at the highest dose activity change, negative = inhibition, most hits filed as inhibitors | 310,000 compounds, 0.63% hits | AID 720579; calls by dose curve; tested in A549 cells; further: potency means the concentration at half of the fitted maximal effect; nearly all actives have a fitted effect of over 35% in size
Lassa entry inh: Lassa virus entry inhibition; Lassa virus pseudotype entry inhibition, cell reporter; Potency, µM (series often up to 37.9 µM), for inactives: at the highest dose activity change, negative = inhibition, most hits filed as inhibitors; 300,000 compounds, 1.2% hits; AID 540256; calls by dose curve; tested in HEK293 cells; further: potency means the concentration at half of the fitted maximal effect; nearly all actives have a fitted effect of over 50% in size
MARV entry inh: blocks Marburg virus binding to or entry into cells. Marburg virus pseudotyped entry inhibition, cell reporter. Potency, µM (highest dose often 37.8 µM), inactives show at the highest dose activity change, negative = inhibition, hits mostly inhibitors. 300,000 compounds, 1.8% hits; calls by dose curve; tested in HEK293 cells; further: potency means the concentration at half of the fitted maximal effect
HCMV antiviral: inhibitors of human cytomegalovirus. activity change, negative = inhibition, % at 57.5 µM. 410,000 compounds, 4.5% hits. HFF cells, HCMV-luciferase reporter, 72 h; active compounds read low; in the data active means activity change below about -60%; inconclusive means no clear call, values can overlap the other calls; inactive means above about -39%
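Luciferase read-out from HCMV-luciferase-infected HFFs (MOI 1 PFU/cell) 72 h post infection at 37C; compounds added after 16 h cell attachment; activity normalized between buffer-only basal and Salinomycin (10uM) inhibitor controls.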
VACV Venus inh: inhibitors of vaccinia virus (Venus reporter); Potency, µM (series often up to 36.5 µM), without a hit: top-dose activity change, negative = inhibition, usual class: inhibitors; Vaccinia virus Venus reporter expression, fluorescence; 330,000 compounds, 0.46% hits; calls by dose curve; tested in A549 cells; further: potency means the concentration at half of the fitted maximal effect; nearly all actives have a fitted effect of over 30% in size
HCV inh: inhibitors of hepatitis C virus infection; Potency, µM (series often up to 41.8 µM), inactives show at the highest dose activity change, negative = inhibition, hits mostly inhibitors; Huh7.5.1 HCVcc-Cre infection, luciferase reporter, 44 h; 340,000 compounds, 3.4% hits; active means well fitted inhibition curve with a large enough effect; inconclusive means small, poorly fitted or top-dose-only effect, or another doubt; inactive means no such curve, though single readings can be large or run the other way; further: potency means the concentration at half of the fitted maximal effect
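1,000 cells/well; 4 h culture; + compound; + HCVcc-Cre (~0.5 moi); 44 h; luciferase substrate, RT 15 min; read 15 sec.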
* marks the source's active call; other numbers are inactive results; i = inactive; ? = inconclusive; . = no result given; [ ] = remark or other dose. On the % scale 0 is the no-effect control and ±100 the full control effect.

SMILES	Vaccinia mCherry	Lassa entry inh	MARV entry inh	HCMV antiviral	VACV Venus inh	HCV inh
S=C(NCCc1ccc(Cl)cc1)NC1CCCC1	.	.	.	-69*	.	?
O=c1cc2oc3cc(O)c(O)cc3c(-c3ccccc3[N+](=O)[O-])c-2cc1O	-21%	.	.	-64*	-11%	?
O=C(Nc1ccc(F)cc1)Nc1ccccc1N1CCCCC1	.	.	.	-71*	.	11µM*
Nc1c(S(=O)(=O)c2cccs2)c2nc3ccccc3nc2n1/N=C/c1cccc(O)c1	?	?	?	-103*	11µM*	7.9µM*
COc1cccc(N2CCN(C3=NS(=O)(=O)C(c4ccc(C)cc4)=C3C)CC2)c1	-7%	29%[46.1 µM]	?	0	-16%	.
Cc1c(C(=O)NCCCN2CCCC2=O)cnn1-c1ncc2c(n1)-c1ccccc1CC2	?	.	.	.	-25%	.
Cc1ccccc1OCC(=O)Nc1ccc(N2CCN(C(=O)c3ccco3)CC2)cc1	?	?	?	-73*	?	?
CCc1cccc(NC(=O)C2CCN(S(=O)(=O)c3cccs3)CC2)c1	i	-5%	-1%	-22	-18%	?
NC(=O)N/N=C1\c2ccccc2-c2c(C(N)=O)cccc21	.	.	.	53	.	-23%
CCOc1ccc(NC(=O)CSc2ncc(S(=O)(=O)c3ccc(F)c(C)c3)c(=O)[nH]2)cc1	1%	.	-5%[46.1 µM]	5	-4%	.
COCCCN=C1NN=C(c2cc(C)n(Cc3ccccc3Cl)c2C)CS1	-4%	?	?	-65*	-28%	?
COc1ccc(C(CCN2CCCC2)c2c(OC)cc(OC)c3c(-c4ccccc4)cc(=O)oc23)cc1 (centres undefined)	-17%	.	.	-23	?	-4%
COc1ccc(-c2[nH]ncc2-c2ccc(Cl)cc2)c(O)c1	.	-28%	5%	-65*	?	20%
CC(=O)N1CCCc2cc(S(=O)(=O)N3CCCC(C(=O)NC(C)C)C3)ccc21 (centres undefined)	-15%	8%[46.1 µM]	.	-6	-1%	.
Cc1ccc(S(=O)(=O)N2CCCCC2)cc1C(=O)OCC(=O)N1c2ccccc2NC(=O)C1(C)C	-12%	13%[46.1 µM]	?	-17	-2%	11µM*
C=C(C)CNC(=S)NNC(=O)CCn1c2cc(Cl)ccc2c2ccc(Cl)cc21	i	0%	?	-24	-21%	-8%
COc1ccc2c(c1)C(=O)C(=O)N2CC1COc2ccccc2O1 (centres undefined)	.	.	.	-82*	.	-27%
Cc1nc2sccn2c1-c1csc(NCc2ccccc2)n1	?	-29%	?	-72*	?	11µM*
O=C(N[C@@H](Cc1ccccc1)C(O)c1nc2ccccc2[nH]1)c1ccccn1 (some centres undefined)	.	.	.	2	.	.
CCOc1ccc(/C=N/Nc2ccccn2)cc1OC	-25%	-12%	24%[46.1 µM]	59	-15%	-22%
Cc1cccc2sc(NC(=O)c3ccc(OCC4CCCO4)cc3)nc12 (centres undefined)	-2%	26%	?	0	-9%	?
Cc1ccccc1-n1c(SCc2ccccn2)nc2n[nH]c(C)c2c1=N	.	?	?	-13	?	11µM*
CC(=O)c1cccc(N=c2scc(-c3ccc(S(=O)(=O)N4CCOCC4)cc3)n2CCO)c1	?	?	?	-98*	?	1µM*
CC(CN1CCNCC1)(NS(=O)(=O)c1ccccc1)c1ccccc1 (centres undefined)	.	-22%	11µM*	25	?	?
COc1ccc(C2=Nn3c(nnc3-c3ccccc3F)SC2)cc1OCC1CC1	.	.	.	-98*	.	.
SMILES	Vaccinia mCherry	Lassa entry inh	MARV entry inh	HCMV antiviral	VACV Venus inh	HCV inh
COc1ccc(C[C@H]2COC(=O)[C@@H]2Cc2ccc(OC3OC(CO)C(O)C(O)C3O)c(OC)c2)cc1OC (some centres undefined)	-21%	-13%	-44%	.	-16%	7.1µM*
CC[C@]12c3[nH]c4cc(CCC(=O)N(C)C)ccc4c3CCN1C(=O)[C@@H](CC(=O)NCCc1ccccn1)C[C@@H]2C(=O)N1CCN(C(=O)c2ccco2)CC1	-3%	.	-3%	27	3%	-18%[8.37 µM]
C=CCc1cccc(CNc2c(C)n(C)n(-c3ccccc3)c2=O)c1O	.	15%	4%	-8	.	32µM*
COc1ccc(/C=C(\C)C(=O)NO)cc1	-3%	.	.	.	-13%	.
CN(Cc1nc2ccccc2c(=O)[nH]1)C(=O)c1cccc(S(=O)(=O)N2CCc3ccccc32)c1	?	4µM*	?	-67*	8%	3%
O=C(CSc1nc(-c2ccc(F)cc2)[nH]c1-c1ccc(F)cc1)Nc1ccc2c(c1)OCCO2	?	?	?	-75*	?	.
CN(c1ccc(OCC(=O)N2CCN(c3ccc(F)cc3)CC2)cc1)S(=O)(=O)c1cccs1	-7%	?	8.9µM*	-38	-15%	3.5µM*
Cc1cccc(N2CCN(C(=O)c3cc(S(=O)(=O)N4CCC(C)CC4)cn3C)CC2)c1C	-9%[7.34 µM]	-22%[46.1 µM]	.	?	-10%[7.34 µM]	.
COc1ccc(-c2nc(C)c(CCNC(=O)c3ccc(F)c(F)c3)s2)cc1	-7%	4%[46.1 µM]	.	17	-9%	.
Cc1cc(C)cc(NS(=O)(=O)c2ccc(NC(=S)NC(=O)c3cccs3)cc2)c1	?	14µM*	12µM*	-34	?	?
CCN(CC(=O)NCc1ccc(F)cc1)C(=O)CN1CCN(c2cc(Cl)ccc2C)CC1	-17%	-1%	-23%[46.1 µM]	38	-13%	6.3µM*
CCOc1ccc(Br)cc1S(=O)(=O)NC1=NCCCCC1	-15%	14%	?	-64*	-11%	-7%
CCCc1cc(=O)oc2c(C)c(O[C@@H]3O[C@H](CO)[C@@H](O)[C@H](O)[C@H]3O)ccc12	-25%	-19%	-22%	-66*	-16%	?
COc1cccc(/C=C2\Oc3ccc(O)cc3C2=O)c1O	-5%	?	?	-29	63%	-5%
O=C(CC1Sc2ccccc2NC1=O)NNc1ccc(Cl)cc1Cl (centres undefined)	4.5µM*	-27%[46.1 µM]	?	-9	?	-3%
O=C(Nc1cccc(C(F)(F)F)c1)c1cccn(Cc2ccc3c(c2)OC(F)(F)O3)c1=O	.	7%	?	-16	.	1%
COc1ccc(-c2nsc(NC(=O)C(C)Oc3ccc(Cl)c(C)c3)n2)cc1 (centres undefined)	-6%	7%[46.1 µM]	1%[46.1 µM]	-65*	-11%	.
c1cncc(-c2nc3cc4ccccc4cc3[nH]2)c1	-2%	-24%	?	171	-14%	?
Cc1ccc(-c2csc(N(CCCN3CCOCC3)C(=O)c3ccco3)n2)cc1	-23%	?	?	-6	-14%	11µM*
N#Cc1ccc(OCC(O)CN2CCC(C(O)(c3ccccc3)c3ccccc3)CC2)cc1 (centres undefined)	i	?	13µM*	-12	-18%	10µM*
Cc1ccc(S(=O)(=O)N(C)c2ccc(OCC(=O)Nc3nc(-c4ccccc4)cs3)cc2)cc1	-20%	?	?	-16	-14%	?
COc1ccc(CNC(=O)CSc2c3c(nc4ccc(Cl)cc24)CCCC3)cc1	-6%	4%[46.1 µM]	21%[46.1 µM]	-37	-10%	.
COc1cc(C)c(Cl)cc1S(=O)(=O)NCCc1c(C)[nH]c2ccccc12	-27%	-12%[46.1 µM]	-18%[46.1 µM]	8	-6%	.

Screening data from PubChem BioAssay.
